High-throughput results (PubChem BioAssay)
PAFAH2 inh: inhibitors of human PAFAH2. recombinant PAFAH2, FP-rhodamine activity probe, fluorescence polarization. Q99487. AID 492956. inhibition, % at 3.39 µM. 0.99% of 340,000 active;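 active = inhibition above the mean over all tested compounds plus 3 SD, cut at about 30% in these data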;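 note: inhibitors block probe labeling of enzyme so polarization drops; 0% = enzyme with DMSO and 100% = wells lacking PAFAH2 protein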
pPAFAH FP inh: inhibitors of human plasma PAF acetylhydrolase (pPAFAH); recombinant pPAFAH, FP-rhodamine probe fluorescence polarization; inhibition, % at 3.39 µM; 1.5% of 330,000 active; AID 463082;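 active = inhibition above the mean inhibition across the screen plus 3 SD, cut at about 25% in these data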;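 note: inhibitors block binding of the rhodamine activity-based probe so polarization drops; 0% = enzyme with DMSO and 100% = wells lacking pPAFAH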
PP5 inh: inhibitors of human protein phosphatase 5 (PP5) | 0.18% of 320,000 active | AID 1987 | P53041 | inhibition, % at 6.7 µM | purified PP5c, OMFP substrate fluorescence;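 active = inhibition above the campaign's mean inhibition across all tested compounds plus 3 SD, cut at about 9.5% in these data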;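 note: 0% = DMSO only and 100% = 100 µM cantharidin control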
PP1 counter: counter-screen for PP5 inhibitors: inhibitors of human PP1-alpha | P62136 | purified PP1alpha, OMFP fluorescence | inhibition, % at 6.7 µM | 0.9% of 320,000 active;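 active = inhibition above the mean inhibition of all tested compounds plus 3 SD, computed separately for each screening campaign, cut at about 15% in these data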
Target sequence (P62136 whole entry, looked up): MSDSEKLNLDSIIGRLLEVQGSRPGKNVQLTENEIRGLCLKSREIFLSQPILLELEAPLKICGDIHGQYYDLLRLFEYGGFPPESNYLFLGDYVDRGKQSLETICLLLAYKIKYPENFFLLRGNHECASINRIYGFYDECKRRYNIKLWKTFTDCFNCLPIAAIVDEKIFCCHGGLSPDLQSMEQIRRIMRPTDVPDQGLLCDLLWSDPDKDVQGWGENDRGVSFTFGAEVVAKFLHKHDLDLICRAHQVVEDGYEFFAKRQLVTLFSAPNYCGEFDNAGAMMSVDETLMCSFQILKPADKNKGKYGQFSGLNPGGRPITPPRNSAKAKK
PAFAH1B2 FP inh: PAFAH1B2 (human) inhibition; AID 492953; P68402; recombinant PAFAH1B2, FP-rhodamine activity probe, fluorescence polarization; 1.2% of 340,000 active; inhibition, % at 3.39 µM;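 active = inhibition above the mean of all tested compounds plus 3 SD, cut at about 24% in these data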;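 note: 0% = enzyme with DMSO and 100% = wells lacking PAFAH1B2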
PAFAH1B3 FP inh: PAFAH1B3 (human) inhibition | Q15102 | recombinant PAFAH1B3, FP-rhodamine probe, fluorescence polarization | inhibition, % at 3.39 µM | 0.28% of 340,000 active;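 active = inhibition above the screen-wide average of all tested compounds plus 3 SD, cut at about 25% in these data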;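 note: 0% = enzyme with DMSO only and 100% = wells lacking PAFAH1B3 protein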
Target sequence (Q15102 whole entry, looked up): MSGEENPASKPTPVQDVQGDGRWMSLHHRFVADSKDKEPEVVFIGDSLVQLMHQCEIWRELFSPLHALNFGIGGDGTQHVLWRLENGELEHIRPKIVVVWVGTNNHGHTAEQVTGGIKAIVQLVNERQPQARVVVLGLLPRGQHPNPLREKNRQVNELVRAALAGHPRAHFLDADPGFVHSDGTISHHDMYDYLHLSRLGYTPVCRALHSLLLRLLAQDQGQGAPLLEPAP
Numbers without * were called inactive; . = not tested or not shown; ! = not active in a repeat. Most compounds without a hit are left out; they make up all but 3.4% or so of the library.

SMILES	PAFAH2 inh	pPAFAH FP inh	PP5 inh	PP1 counter	PAFAH1B2 FP inh	PAFAH1B3 FP inh
O=C(CCSc1ccc(Cl)cc1)NC1CCCC1	-1.7	4.6	1.2	0.7	25.7*	9.8
O=C(NCCCN1CCCC1=O)Nc1ccccc1F	1.9	2.7	3.0	-3.7	-0.8	-2.2
COc1ccc(NS(=O)(=O)c2cccc(C(=O)NNC(=O)c3ccc(NC(C)=O)cc3)c2)cc1	0.8	25.8*	1.9	-5.6	-0.6	3.0
CC(C)Cn1c(N)c(C(=O)COC(=O)c2nccnc2N)c(=O)n(C)c1=O	0.9	1.0	2.5	-2.9	5.1	1.4
COc1ccc(CN2CCN(CCc3ccccc3)C(CCO)C2)cc1Cn1cncn1 (configuration not stated)	0.2	-5.4	2.0	-10.7	0.7	1.6
Cc1cccc(NCc2ccc(Br)cc2)n1	-11.6	4.0	0.6	0.0	29.8*	-2.4
CC(C)C(=O)Nc1cccc(-c2nc3ccccc3c(=O)o2)c1	12.6	-4.4	1.6	0.2	-5.0	5.5
COc1cc(NC(=O)c2cc(OC)c(OC)c(OC)c2)cc(-n2cnnn2)c1	-8.4	6.1	1.6	0.3	5.6	4.7
Cc1ccc(C)c(N2C(=N)S/C(=C\c3ccc(-c4ccccc4C(=O)O)o3)C2=O)c1	18.5	21.7	0.7	5.8	5.2	6.0
S=c1[nH]nc(CSCCOc2ccc(Cl)cc2Cl)o1	3.9	7.9	-3.5	1.2	33.8*	4.5
CCC(=O)NCC(c1cccs1)N1CCOCC1 (configuration not stated)	1.4	3.8	-1.9	-4.2	-2.9	1.5
COc1ccc2c(c1)[nH]c1c(N3CCN(Cc4ccc5c(c4)OCO5)CC3)ncnc12	-1.7	30.5*	1.7	2.0	6.9	1.5
CC(=O)Nc1ccc(C(=O)CN2C(=O)CSC2=O)cc1	-0.9	5.8	1.9	-3.2	0.8	1.5
O=C(COC(=O)c1ccc[nH]c1=O)NCC12CC3CC(CC(C3)C1)C2	7.3	3.3	-1.3	-2.4	12.1	2.5
Oc1ccc(C=Nc2ccc(N3CCOCC3)cc2)c(O)c1	13.6	25.6*	2.2	1.2	8.7	2.2
O=C(COC(=O)c1ccc2ncsc2c1)NC(=O)c1ccccc1	3.9	2.9	4.1	3.7	4.5	-5.2
CCCCCCCCN1[C@@H](CC(=O)O)c2ccc(C(F)(F)F)cc2S1(=O)=O	14.1	10.7	2.2	1.6	30.6*	1.1
CCNC(=O)n1nccc1C(C)Oc1ccc(Cl)cc1 (configuration not stated)	7.0	13.8	0.4	0.8	57.9*	1.1
c1ccc(OCc2noc(CN3CCC(C4CCCCC4)C3)n2)cc1 (configuration not stated)	5.0	2.5	0.7	4.0	5.6	5.5
CC(NC(=O)c1ccccc1F)C12CC3CC(CC(C3)C1)C2 (configuration not stated)	8.4	6.2	3.2	0.1	26.7*	10.5
O=C(CCn1c(=O)oc2cc(Cl)ccc21)Nc1ccc(N2CCOCC2)cc1	10.1	4.8	1.8	-0.7	8.5	-5.4
O=C(Cc1cc(=O)[nH][nH]1)N/N=C/C(Cl)=C/c1ccccc1	-2.7	26.5*!	0.2	14.2	7.9	0.4
NC(=O)[C@H]1CC2(CC(c3cccc(NC(=O)CC(c4ccccc4)c4ccccc4)c3)=NO2)CN1C(=O)C(c1ccccc1)c1ccccc1 (some centres not stated)	-54.3	-14.0	2.7	17.3*	-20.4	-37.5
O=S(=O)(c1cccc2ccccc12)N1CCC2CC1c1cc(Cl)ccc12 (configuration not stated)	-3.8	.	.	.	4.2	0.1
CCCCn1c(=O)[nH]c2nc3cc(NC(C)=O)ccc3nc2c1=O	6.6	4.1	2.9	-4.1	5.8	4.8
SMILES	PAFAH2 inh	pPAFAH FP inh	PP5 inh	PP1 counter	PAFAH1B2 FP inh	PAFAH1B3 FP inh
COc1ccc(CNc2ccc(Br)cc2)cc1	1.6	13.1	-0.7	-3.5	13.3	-0.9
COc1ccc(CNC(=O)c2c(C)cc(=O)oc2C)cc1	3.2	1.0	-1.1	-4.4	1.9	-0.7
O=C(O)c1ccccc1-c1ccccc1C(=O)NCc1cccc(C(F)(F)F)c1	-4.3	-3.2	-0.8	0.3	28.8*	-2.8
OC(c1ccc(F)cc1)(C1CCCCC1)C(CN1CCOCC1)c1ccccc1 (configuration not stated)	1.5	7.3	2.2	1.4	35.4*	10.8
CC1(O)C(=O)C=C2C=C(C3CC3)OC=C2C1=O (configuration not stated)	.	9.1	3.0	0.5	.	.
Cc1ccc(C)c(Cn2nnc3c(=O)[nH]c(C(=O)NCC4CCCO4)nc32)c1 (configuration not stated)	2.0	0.2	-0.2	5.4	67.0*	1.9
O=S(=O)(O)c1cc(Cl)cc(N=Nc2ccc(O)cc2O)c1O	34.7*	.	.	.	42.4*	25.6*
COc1ccc(N2CCN(C(=O)c3cn(CC4CCCCC4)nn3)CC2)cc1	8.9	28.3*	-0.1	1.9	0.9	-0.6
COc1cc(C(C)=O)ccc1OCC(=O)NCC(c1ccc(F)cc1)N1CCOCC1 (configuration not stated)	8.3	28.1*	.	.	0.6	2.4
Cc1ccc(/C(O)=C2/C(=O)C(=O)N(c3ccccn3)C2c2ccc([N+](=O)[O-])cc2)cc1 (configuration not stated)	-0.4	3.8	-1.2	15.7*	6.5	1.1
Cc1nc2cc(N3CCCCC3)c(NC(=O)c3ccncc3)cc2c(=O)n1Cc1ccc(Cl)cc1	.	-2.2	0.7	-4.7	.	.
O=C(O)c1[nH]c2ccccc2c1-c1ccccc1	-7.4	7.5	-1.0	-2.3	14.2	-1.8
COc1ccc2c(c1)c1ccc3c(c1n2C)C(=O)C=CC3=O	35.8*	.	.	.	44.8*	31.0*
O=C(N/N=C/c1cccnc1)c1cc(-c2ccc(Cl)cc2)nc2ccccc12	-8.7	-0.7	3.6	-1.8	-3.4	-2.9
O=C(O)C1=C[C@H](c2ccc(C(F)(F)F)cc2)C[C@H](OCc2ccc(CO)cc2)O1	6.2	1.7	2.8	-0.9	40.0*	2.8
Cc1cccc(NC(=O)CCC(=O)Nc2nnc(C(F)(F)F)s2)c1	-4.8	-0.4	-2.3	-4.4	5.2	-0.2
CC(=O)NN1C(=O)/C(=C/c2ccc(C(C)C)cc2)SC1=S	-2.6	12.5	1.8	-1.1	41.8*	6.7
CCCN(C(=O)c1cc(S(=O)(=O)N(C)c2ccc(OCC)cc2)ccc1C)C1CCS(=O)(=O)C1 (configuration not stated)	-5.8	4.1	0.9	3.6	3.6	6.3
COCCN(Cc1ccccc1)C(=O)C1CCN(C(=O)Nc2ccccc2)CC1	2.9	-1.0	.	.	3.7	10.8
CCC(=O)Nc1ccc2nc3c(=O)[nH]c(=S)[nH]c3nc2c1	13.2	26.3*	0.1	3.2	6.8	12.5
Cc1cc(OC(C)C(=O)NCCc2c[nH]c3ccccc23)c2c(C)cc(=O)oc2c1 (configuration not stated)	-2.5	4.3	0.8	0.8	22.4	1.4
COc1ccc(OCCn2cc(/C=N/NC(=O)c3ccncc3)c3ccccc32)cc1	-4.6	21.2	3.7	0.7	-0.3	12.1
COc1ccc(N(CC(=O)Nc2cc(C)ccc2C)S(=O)(=O)c2ccccc2[N+](=O)[O-])c(OC)c1	-5.9	28.8*	4.7	-2.3	0.9	3.6
